This passage reports growth inhibition results from PubChem BioAssay (NCI).

The nature of experiment [1]: NCI Yeast Anticancer Drug Screen. Data for the rad50 strain (AID 155).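 Further: 0% = growth of vehicle-only cultures of the same strain.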 Particulars: S. cerevisiae rad50 strain growth inhibition, stronger effect = higher value. The gist of the method: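 Compounds were tested on a yeast strain with an engineered DNA damage repair alteration; the reported value is growth inhibition normalised to vehicle treatment.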
Experiment [2] can be described thus: NCI Yeast Anticancer Drug Screen. Data for the mec2-1 strain (AID 157). Particulars: S. cerevisiae mec2-1 strain, stronger effect = higher value. In outline:
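Cells of the genetically defined mec2-1 yeast strain are incubated with test compound. Inhibition of growth is calculated against vehicle-treated controls.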

Experiment [3] can be described thus: NCI Yeast Anticancer Drug Screen. Data for the sgs1 mgt1 strain (AID 161).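 Further: 0% = growth of cultures given vehicle only.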 The note with it: S. cerevisiae sgs1 mgt1 strain, stronger effect = higher value. The gist of the method: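 Read-out: growth inhibition vs vehicle controls. Cells: mutant yeast strain deficient in DNA damage repair.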
A short description of experiment [4]: NCI Yeast Anticancer Drug Screen. Data for the cln2 rad14 strain (AID 165).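 Further: 0% = growth equal to vehicle treated cultures.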 The note with it: S. cerevisiae cln2 rad14 strain, stronger effect = higher value. The gist of the method: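 The screen exposed genetically defined yeast (cln2 rad14) to test compounds and scored growth inhibition relative to vehicle-treated controls.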
The nature of experiment [5]: NCI Yeast Anticancer Drug Screen. Data for the bub3 strain (AID 167). Particulars: S. cerevisiae bub3 mutant strain, stronger effect = higher value. The gist of the method: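 Growth of a checkpoint-deficient yeast mutant is measured after compound exposure. Values represent inhibition relative to vehicle.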
A short description of experiment [6]: NCI Yeast Anticancer Drug Screen. Data for the mlh1 rad18 strain (AID 175). The note with it: S. cerevisiae mlh1 rad18 strain growth inhibition, stronger effect = higher value. The gist of the method:
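Compound-treated yeast growth, normalised to vehicle controls. Strain bears defined DNA repair mutations.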

[7] abbreviates: at 5.0 µM (retest, dose inferred, filed as 0.5).
The mark [8] stands for this setting: at 50.0 µM (retest, dose inferred, filed as 5.0).

Several values for one entry are separate records, joined by “and”; a condition that tells them apart may be missing. Equal values may be shown once. About 79,000 compounds went through this panel and 15% of them were active in at least one assay; those are over-represented in the sample as a whole. The source holds several records for some structures; these can differ, active in one and inactive in another. Activity calls are given as the source filed them. No stated cut-off is given here; in the data, active means growth inhibition above about 70%; inactive means the rest.

Consider `COC(=O)c1ccc(O)c(OC)c1`, for which the growth inhibition in experiment [1] (setting [7]) was -1% (inactive); in experiment [1] (setting [8]), -5% (inactive); in experiment [1] (at 50.0 µM), -25.2% (inactive); in experiment [2] (setting [7]), 1% (inactive); in experiment [2] (setting [8]), -3% (inactive); in experiment [2] (at 50.0 µM), -2.35% (inactive). Besides, the growth inhibition in experiment [3] (setting [7]) is 0% (inactive); in experiment [3] (setting [8]) it was -1% (inactive); in experiment [3] (at 50.0 µM), -8.9% (inactive); in experiment [4] (setting [7]), -2% (inactive); in experiment [4] (setting [8]), 2% (inactive); in experiment [4] (at 50.0 µM), 28.1% (inactive). Further, the growth inhibition was 12% (inactive) in experiment [5] (setting [7]); 27% (inactive) in experiment [5] (setting [8]); 12.8% (inactive) in experiment [5] (at 50.0 µM); -4% (inactive) in experiment [6] (setting [7]); -3% (inactive) in experiment [6] (setting [8]); 9.5% (inactive) in experiment [6] (at 50.0 µM).

`O=C1c2ccccc2C(=O)N1CC[P+](c1ccccc1)(c1ccccc1)c1ccccc1`: the growth inhibition in experiment [1] (setting [7]) is 48% (inactive); in experiment [1] (setting [8]) it was 79% (active); in experiment [1] (at 50.0 µM) it was 70.5% (active) and 58.6% (inactive); in experiment [2] (setting [7]), 36% (inactive); in experiment [2] (setting [8]), 87% (active); in experiment [2] (at 50.0 µM) it was 58.5% (inactive) and 46.8% (inactive). The growth inhibition in experiment [3] (setting [7]) was 20% (inactive); in experiment [3] (setting [8]), 69% (inactive); in experiment [3] (at 50.0 µM) it was 63.5% (inactive) and 62.5% (inactive); in experiment [4] (setting [7]), -5% (inactive); in experiment [4] (setting [8]), 47% (inactive); in experiment [4] (at 50.0 µM) it was 20.8% (inactive) and 40% (inactive). Further, the growth inhibition in experiment [5] (setting [7]) was 30% (inactive); in experiment [5] (setting [8]), 79% (active); in experiment [5] (at 50.0 µM), 57.9% (inactive) and 43.3% (inactive); in experiment [6] (setting [7]), 43% (inactive); in experiment [6] (setting [8]), 85% (active); in experiment [6] (at 50.0 µM), 63.1% (inactive) and 54.9% (inactive).

Turning to `COC(=O)C1C(O)C(C)C(O)C(C)C=C(C)C2=C3C(=C(C)C(=O)c4c(O)c(c(C)c(OC(C)=O)c43)NC(=O)C(C)=C/C=C\C(C)C(O)C(C)C1O)OCO2` (stereo unspecified), the growth inhibition in experiment [1] (setting [7]) is -11% (inactive); in experiment [1] (setting [8]), -37% (inactive); in experiment [1] (at 50.0 µM), 53.1% (inactive) and 5.45% (inactive); in experiment [2] (setting [7]), -14% (inactive); in experiment [2] (setting [8]), -42% (inactive); in experiment [2] (at 50.0 µM), 22.1% (inactive) and -8.55% (inactive). Moreover, the growth inhibition in experiment [3] (setting [7]) is -11% (inactive); in experiment [3] (setting [8]) it was 89% (active); in experiment [3] (at 50.0 µM) it was 90.2% (active) and -9.2% (inactive); in experiment [4] (setting [7]) it was -10% (inactive); in experiment [4] (setting [8]) it was 10% (inactive); in experiment [4] (at 50.0 µM), 28.6% (inactive) and 3% (inactive). Besides, the growth inhibition in experiment [5] (setting [7]) was -31% (inactive); in experiment [5] (setting [8]), -27% (inactive); in experiment [5] (at 50.0 µM), 37.9% (inactive) and 8.2% (inactive); in experiment [6] (setting [7]), -36% (inactive); in experiment [6] (setting [8]), -3% (inactive); in experiment [6] (at 50.0 µM), 17.6% (inactive) and 8.65% (inactive).

With `Oc1c(Cl)c(Cl)c(Cl)c2ccccc12`, the growth inhibition is 84% (active) in experiment [1] (setting [7]); 95% (active) in experiment [1] (setting [8]); 95.5% (active) in experiment [1] (at 50.0 µM); 79% (active) in experiment [2] (setting [7]); 98% (active) in experiment [2] (setting [8]); 96.8% (active) in experiment [2] (at 50.0 µM). Also, the growth inhibition in experiment [3] (setting [7]) is 38% (inactive); in experiment [3] (setting [8]), 34% (inactive); in experiment [3] (at 50.0 µM), 95.9% (active); in experiment [4] (setting [7]) it was 39% (inactive); in experiment [4] (setting [8]), 94% (active); in experiment [4] (at 50.0 µM), 53.4% (inactive). For the same molecule, the growth inhibition was 92% (active) in experiment [5] (setting [7]); 93% (active) in experiment [5] (setting [8]); 91.2% (active) in experiment [5] (at 50.0 µM); 87% (active) in experiment [6] (setting [7]); 98% (active) in experiment [6] (setting [8]); 96.7% (active) in experiment [6] (at 50.0 µM).

As for `CN1CCN(CN2C(=O)C3C4C=CC(C3C2=O)C2C3C(=O)N(CN5CCN(C)CC5)C(=O)C3C42)CC1` (stereo unspecified), the growth inhibition is -3% (inactive) in experiment [1] (setting [7]); -12% (inactive) in experiment [1] (setting [8]); -28.4% (inactive) and -8.45% (inactive) and -17.1% (inactive) in experiment [1] (at 50.0 µM); 1% (inactive) in experiment [2] (setting [7]); 30% (inactive) in experiment [2] (setting [8]); -28.4% (inactive) and 11.8% (inactive) and -15.2% (inactive) in experiment [2] (at 50.0 µM). For the same molecule, the growth inhibition in experiment [3] (setting [7]) is -1% (inactive); in experiment [3] (setting [8]), 0% (inactive); in experiment [3] (at 50.0 µM), -18.7% (inactive) and 18.9% (inactive) and -32.5% (inactive); in experiment [4] (setting [7]), -10% (inactive); in experiment [4] (setting [8]), -9% (inactive); in experiment [4] (at 50.0 µM), -7.45% (inactive) and 32.5% (inactive) and -40.9% (inactive). For the same molecule, the growth inhibition was 11% (inactive) in experiment [5] (setting [7]); 2% (inactive) in experiment [5] (setting [8]); -13.5% (inactive) and -11.5% (inactive) and -76% (inactive) in experiment [5] (at 50.0 µM); -1% (inactive) in experiment [6] (setting [7]); 18% (inactive) in experiment [6] (setting [8]); -4.4% (inactive) and -31.1% (inactive) and -65% (inactive) in experiment [6] (at 50.0 µM).

As to `COc1cccc(NC(=S)C(C#N)C(=O)Nc2cccc(C(F)(F)F)c2)c1` (stereo unspecified), the growth inhibition in experiment [1] (setting [7]) is 66% (inactive); in experiment [1] (setting [8]), 95% (active); in experiment [1] (at 50.0 µM), 78.2% (active); in experiment [2] (setting [7]), 74% (active); in experiment [2] (setting [8]), 97% (active); in experiment [2] (at 50.0 µM) it was 84.9% (active). In addition, the growth inhibition was 52% (inactive) in experiment [3] (setting [7]); 91% (active) in experiment [3] (setting [8]); 85.5% (active) in experiment [3] (at 50.0 µM); 52% (inactive) in experiment [4] (setting [7]); 88% (active) in experiment [4] (setting [8]); 43.1% (inactive) in experiment [4] (at 50.0 µM). Further, the growth inhibition in experiment [5] (setting [7]) was 48% (inactive); in experiment [5] (setting [8]), 95% (active); in experiment [5] (at 50.0 µM), 87% (active); in experiment [6] (setting [7]), 88% (active); in experiment [6] (setting [8]) it was 96% (active); in experiment [6] (at 50.0 µM), 70.5% (active).

Regarding `CC(C)OP(=O)(OC(C)C)C(=Nc1ccccc1)NNc1ccc([N+](=O)[O-])cc1`, the growth inhibition in experiment [1] (setting [7]) is -22% (inactive); in experiment [1] (setting [8]), -15% (inactive); in experiment [1] (at 50.0 µM), 71.1% (active); in experiment [2] (setting [7]) it was -21% (inactive); in experiment [2] (setting [8]), 2% (inactive); in experiment [2] (at 50.0 µM) it was 16.6% (inactive). Also, the growth inhibition was -13% (inactive) in experiment [3] (setting [7]); 15% (inactive) in experiment [3] (setting [8]); 22.7% (inactive) in experiment [3] (at 50.0 µM); -33% (inactive) in experiment [4] (setting [7]); -6% (inactive) in experiment [4] (setting [8]); -18.8% (inactive) in experiment [4] (at 50.0 µM). Moreover, the growth inhibition is -17% (inactive) in experiment [5] (setting [7]); -20% (inactive) in experiment [5] (setting [8]); 43.6% (inactive) in experiment [5] (at 50.0 µM); -8% (inactive) in experiment [6] (setting [7]); 7% (inactive) in experiment [6] (setting [8]); 44% (inactive) in experiment [6] (at 50.0 µM).
